Rows were chosen to be rich in hits. Some 11% of all compounds tested hit in one or more screens of this group.
PNC assembly inh: inhibitors of perinucleolar compartment assembly | PC3M PTB-GFP, PNC prevalence imaging, 16 h; stronger effect = lower value | activity change (PNC), negative = inhibition, % at 10 µM | actives 3.1% (n = 140,000) | AID 2417;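 active means readout at or below -70, meaning at least 70% loss of cells showing the perinucleolar compartment, a nuclear body marking cancer cells; inconclusive means readout between -30 and a set limit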
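Compounds are pinned in duplicate onto adhered PC3M cells stably expressing GFP-tagged PTB and incubated 16 h at 37 C. Cells are then fixed, nuclei stained with Hoechst, and PNC-positive cells counted.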
HPGD block: HPGD (human) dehydrogenase inhibition; actives 4.3% (n = 150,000); AID 894; Potency, µM, actives largely listed as inhibitors; P15428; purified HPGD, NADH fluorescence kinetic, PGE2 substrate
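NADH formation kinetics: reaction with 30 uM PGE2 and 1 mM NAD+ (final), 20 nM enzyme, Tris-HCl pH 8 with Tween 20, after 15 min compound preincubation at room temperature. Fluorescence change, last versus first of five reads.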
IMPase inh: cell-permeable inhibitors of inositol monophosphatase (IMPase); P97697; CHO-M1 cells, IP1 accumulation, HTRF TR-FRET ratio; inhibition (IP1 accumulation), % at 46.1 µM; 120,000 tested, under 10 active; AID 901; active means well fitted curve in the direction sought with a large enough effect in the signal ratio, not every such curve was filed as active; inconclusive means small, poorly fitted or top-dose-only effect, or a change in a side signal; inactive means no such curve, though single readings can be large or run the other way; the % refers to the signal ratio;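 further: cells stimulated with carbachol in lithium chloride buffer; higher means more IMPase inhibition seen as more IP1 and lower FRET ratio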
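Carbachol-driven Gq signalling in CHO-M1 cells (2000/well) generates IP1. Compounds that block IMPase raise IP1 and so reduce the FRET signal from Eu-anti-IP1 and d2-IP1 after a 10 min room-temperature lysis.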
IMPase Li inh: IMPase inhibition in cells with lithium potentiation | Potency, µM (titrated, usually from 59.4 µM), actives largely listed as inhibitors | AID 1457 | CHO-M1 cells, IP1 TR-FRET (IP-One), carbachol + lithium | actives 0.35% (n = 210,000); active means well fitted inhibition curve with a large enough effect; inconclusive means small, poorly fitted or top-dose-only effect; inactive means no such curve, though single readings can be large or run the other way;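 further: IP1 builds up when IMPase is blocked and the TR-FRET signal falls; nearly all actives have a fitted effect of over 50% in size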
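CHO cells stably expressing M1 receptor (2000/well, cultured 16–30 h) treated 30 min at 37C with compound plus low lithium. Cytosolic IP1 by TR-FRET (665/620 ratio and 620 channel) after 10 min lysis; AC50 by Hill fit.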
ALDH1A1 inh: ALDH1A1 (human) enzyme inhibition | Potency, µM (doses to about 75.3 µM), actives largely listed as inhibitors | actives 7.3% (n = 220,000) | Purified ALDH1A1, NADH fluorescence, propionaldehyde substrate | AID 1030 | P00352
Target sequence (P00352 whole entry, looked up): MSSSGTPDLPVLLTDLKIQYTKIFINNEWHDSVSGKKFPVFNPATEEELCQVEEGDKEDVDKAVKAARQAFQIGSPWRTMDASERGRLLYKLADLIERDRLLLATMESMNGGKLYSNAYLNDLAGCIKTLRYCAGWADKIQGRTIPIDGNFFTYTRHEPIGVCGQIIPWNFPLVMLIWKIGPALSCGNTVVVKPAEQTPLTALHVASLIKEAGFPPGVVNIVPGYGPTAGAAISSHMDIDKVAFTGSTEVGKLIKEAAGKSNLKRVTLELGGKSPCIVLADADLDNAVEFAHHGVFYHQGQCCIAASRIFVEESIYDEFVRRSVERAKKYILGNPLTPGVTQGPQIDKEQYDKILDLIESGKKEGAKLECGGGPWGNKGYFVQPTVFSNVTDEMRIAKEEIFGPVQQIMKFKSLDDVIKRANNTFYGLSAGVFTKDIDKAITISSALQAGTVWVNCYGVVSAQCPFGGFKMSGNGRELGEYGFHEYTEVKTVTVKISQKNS
Hits are given with their value; n = inactive; u = inconclusive; x = no result shown; [ ] = dose if it differs, or a comment. Unless noted, the call rests on the fitted dose curve; in most records, active means well fitted inhibition curve with a large enough effect (not every such curve was filed as active); inconclusive means small, poorly fitted or top-dose-only effect, or another doubt; inactive means no such curve, though single readings can be large or run the other way.

SMILES | PNC assembly inh | HPGD block | IMPase inh | IMPase Li inh | ALDH1A1 inh
Cc1noc(/C=C/c2nn(C)cc2Cl)c1[N+](=O)[O-] | x | x | x | x | 8.9µM
COc1ccc(CCNC(=O)COC(=O)c2cnc(C)cn2)cc1OC | n | n | n | n | 13µM
CNC(=O)COC(=O)[C@@H](Nc1ccc(S(=O)(=O)N2CCOCC2)cc1[N+](=O)[O-])C(C)C | -113 | n | x | n | u
S=c1[nH]nc(COc2ccccc2)n1/N=C/C(Cl)=C/c1ccccc1 | n | 25.1µM | n | n | 31.6µM
O=C(COc1ccc(Cl)cc1)N1CCCCC1 | n | 25µM | n | n | n
c1ccc(Cn2nnnc2C(c2cccnc2)N2CCN(c3ccccc3)CC2)cc1 (configuration not stated) | n | n | n | n | n
CCC(C)[C@@H](NC(=O)OC(C)(C)C)c1nnc(S(=O)(=O)Cc2cccc(C)c2)o1 (some centres not stated) | n | 14µM | u | n | n
Cc1occc(=O)c1OC(=O)Nc1ccccc1 | n | n | n | n | n
CC1=C(/C=C/C(C)=C/C=C/C(C)=C\C=O)C(C)(C)CCC1 | x | n | x | n | u
COc1cc2cc(C#N)c(SCC(=O)N3CCOCC3)nc2cc1OC | -100 | n | n | n | n
Cc1ccc(NS(=O)(=O)c2cc(NC(=O)C(C)Oc3ccccc3)ccc2C)c(C)c1 (configuration not stated) | n | n | x | n | n
O=C(NN1CCOCC1)c1cccc(COc2cccc(Br)c2)c1 | x | x | x | n | n
CN1CCN(c2ccncc2S(=O)(=O)N2CCN(C)CC2)CC1 | x | n | x | n | n[13.5 µM]
Cn1c(=O)c(C(=O)CCl)c(N)n(Cc2ccccc2)c1=O | n | n | x | n | 7.1µM
Cc1ccc2c(C(=O)CN3CCN(C4CCCCC4)CC3)c(C)[nH]c2c1 | u | n | n | n | 13µM
COC(=O)C1=C(C)NC(=S)N(C(C)=O)C1c1ccccc1 (configuration not stated) | n | n | n | n | 25µM
CCCn1c(C)nc2c(NCCN3CCOCC3)nc(C)nc21 | x | n | x | n | n
Cc1nc(NC2CCCCC2)c2nc(-c3ccccc3)n(CC3CCN(C)CC3)c2n1 | x | u | x | n | u
O=C(CCc1ccccc1)N1CCN(c2ccccn2)CC1 | n | n | x | n | u
Cc1cccc(-n2ncc3c(N4CCC(C)CC4)ncnc32)c1 | n | 28µM | n | n | 14µM
O=C1c2cccc3c([N+](=O)[O-])ccc(c23)C(=O)N1c1ccc(Cl)cn1 | n | n | n | n | n
CCC(=O)N1CCc2cc(S(=O)(=O)NCCC(=O)N3CC=C(c4ccccc4)CC3)ccc21 | n | n | n | n | u
O=C(CCc1nc(-c2ccc(Cl)cc2)no1)NCC1CCCO1 (configuration not stated) | x | x | x | n | 35.5µM
O=C1C2=C(Nc3cc([N+](=O)[O-])ccc3N2)O[C@@H]1c1ccc([C@H]2OC3=C(Nc4ccc([N+](=O)[O-])cc4N3)C2=O)cc1 | x | n | x | n | u
COc1ccc(C/C(C)=N/NC(=S)Nc2ccc(C)c(C)c2)cc1 | n | x | n | x | 24µM
SMILES | PNC assembly inh | HPGD block | IMPase inh | IMPase Li inh | ALDH1A1 inh
NC(=NCCc1ccccc1)NS(=O)(=O)c1ccccc1 | u | n | x | n | n
O=C(Nc1ccc(F)cc1)Nc1ccc(N2CCCC2)c(S(=O)(=O)Nc2ccccc2Cl)c1 | n | n | x | n | u
O=C1C2C3C=CC(CC3)C2C(=O)N1/N=C/c1ccco1 (configuration not stated) | x | x | x | n | u
CC(C)OCCCNc1ncnc2c1[nH]c1ccccc12 | -97 | n | n | n | u
O=C(Nc1nnc(CCS(=O)(=O)c2ccc3ccccc3c2)s1)c1cccs1 | n | n | x | 11.2µM | u
COC(=O)c1cccc(NC(=O)CCNC(=O)c2ccc([N+](=O)[O-])cc2)c1 | u | n | x | n | n
Cc1onc(-c2ccccc2)c1C(=O)N/N=C/c1cccc(O)c1 | u | 28µM | x | n | n
Cc1ccc(OCCNc2cc(N3CCN(CCO)CC3)ccc2[N+](=O)[O-])cc1C | n | 35.5µM | x | n | u
CNc1nn(-c2cccc(Cl)c2)nc1N | u | n | n | n | 2µM
COc1cccc(-c2csc(N3CCN(Cc4ccccc4)CC3)n2)c1 | n | 25µM | n | n | 10µM

Assay outcomes: PubChem, National Center for Advancing Translational Sciences (NCATS)
